Source: PubChem BioAssay
Potency and affinity values are given separately. Active and inactive are the calls of the source. A call without a number means that no potency is given here. The rule behind the calls is not given here.

Experiment: IOSE-T80 ovarian epithelial cell cytotoxicity, dose response, cytotoxicity control for PAX8 inhibitor project, plate reader, dry powder samples (AID 743045);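 note: more negative values mean more cell killing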
Conditions: IOSE-T80 ovarian epithelial cells; series mostly up to 35 µM

| Structure (SMILES) | outcome |
| --- | --- |
| O=C(CCS(=O)(=O)c1ccccc1)Nc1nc2ccc(F)cc2s1 | inactive |
| C[C@@H]1CCCCO[C@@H](CN(C)Cc2ccc(C(F)(F)F)cc2)[C@H](C)CN([C@@H](C)CO)C(=O)c2cc(NS(=O)(=O)c3ccc(Cl)cc3)ccc2O1 | inactive |
| COc1ccc2c3c([nH]c2c1)[C@@H](CO)N(C(=O)Nc1cccc(F)c1)CC31CCN(S(=O)(=O)c2cccc(C)c2)CC1 | inactive |
| C[C@@H]1CN([C@@H](C)CO)C(=O)c2cc(NC(=O)CCC(F)(F)F)ccc2O[C@@H](C)CCCCO[C@H]1CN(C)Cc1ccc(C(F)(F)F)cc1 | inactive |
| C[C@H](CO)N1C[C@H](C)[C@H](CN(C)CC2CCCCC2)OCCCC[C@H](C)Oc2ccc(NC(=O)Nc3ccccc3)cc2C1=O | inactive |
| O=C(CN1C(=O)c2ccccc2S1(=O)=O)c1ccc(Cl)cc1Cl | inactive |
| CN(C)CCCN(C(=O)CCOc1ccccc1)c1nc2c(F)cccc2s1 | inactive |
| COc1ccc(C#Cc2ccc([C@H]3[C@@H](CO)N4CCCCN(C(=O)Nc5ccccc5)C[C@H]34)cc2)cc1 | inactive |
| C[C@H]1CCCCO[C@@H](CN(C)Cc2ccncc2)[C@@H](C)CN([C@@H](C)CO)C(=O)c2cc(NC(=O)Nc3ccc(C(F)(F)F)cc3)ccc2O1 | inactive |
| C[C@@H]1CN([C@H](C)CO)C(=O)c2cc(NC(=O)Cc3ccccc3)ccc2O[C@@H](C)CCCCO[C@H]1CN(C)Cc1ccc(C(F)(F)F)cc1 | inactive |
| O=C(C1CCC1)N1CCCCN2[C@H](CO)[C@H](c3ccc(-c4cccc(F)c4)cc3)[C@H]2C1 | inactive |
